# High-throughput results as filed in PubChem BioAssay.
# Sampled rows, rich in hits. Any-hit rate of the full collection: about 6.1%.
# HepG2 viability: HepG2 cytotoxicity, counter-screen for TGF-b inhibitors. HepG2 CAGA-GFP viability, ATP luminescence, 18 h. Potency, µM (highest dose often 46.1 µM), for the others: at the highest dose activity change, negative = cytotoxicity, usual class: cytotoxic. actives 0.76% (n = 410,000)
#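 CellTiter-Glo luminescence gave cytotoxicity after 18 hours at 37 degrees C. The cells were HepG2 CAGA-GFP in 1% FBS DMEM, stimulated with 500 pg/mL TGF-beta after compound addition. %Activity was normalised to no-cell wells (complete cell-killing) and DMSO (no toxicity), and curves were fitted and classified.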
# RORgamma inh: ROR gamma (mouse) transcription inhibition. P51450. Drosophila S2 Gal4-RORgamma UAS-luciferase reporter, 20 h. Potency, µM (doses to about 53.6 µM), without a hit: at the highest dose activity change, negative = inhibition, actives largely listed as inhibitors. actives 5.4% (n = 310,000); note: % is set by controls: 0 for no effect and ±100 for the full control effect; nearly all actives have a fitted effect of over 60% in size
# Target sequence (P51450 whole entry, looked up, the tested form may be a part): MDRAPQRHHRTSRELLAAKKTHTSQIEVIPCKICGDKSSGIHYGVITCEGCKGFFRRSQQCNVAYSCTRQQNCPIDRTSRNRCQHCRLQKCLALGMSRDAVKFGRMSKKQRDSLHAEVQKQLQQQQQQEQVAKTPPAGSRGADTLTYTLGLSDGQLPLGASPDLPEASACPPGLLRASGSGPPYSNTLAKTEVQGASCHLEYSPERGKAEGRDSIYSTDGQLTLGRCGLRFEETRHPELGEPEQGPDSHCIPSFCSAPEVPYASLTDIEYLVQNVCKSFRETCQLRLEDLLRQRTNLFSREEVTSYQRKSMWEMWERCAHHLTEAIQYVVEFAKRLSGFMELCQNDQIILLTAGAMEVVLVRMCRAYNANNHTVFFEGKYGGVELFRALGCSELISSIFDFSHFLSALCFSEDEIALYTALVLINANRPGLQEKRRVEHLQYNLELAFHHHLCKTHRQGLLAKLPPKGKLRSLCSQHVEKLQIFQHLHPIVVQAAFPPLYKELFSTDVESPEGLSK
#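 Drosophila S2 cells stably expressing Gal4-DBD/mouse RORγ fusion under metallothionein promoter plus UAS-luciferase; compound 1 h, then 700 uM CuSO4 induction for 20 h at ambient temperature; inhibition read as reduced luminescence.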
# TGFb SMAD3 inh: inhibitors of TGF-b signaling; HepG2 CAGA-GFP TGF-b/SMAD3 reporter, GFP fluorescence, 18 h; TGF-beta stimulated, 500 pg/mL final; Potency, µM (highest dose often 46.1 µM), without a hit: at the top dose activity, negative = inhibition, usual class: inhibitors; actives 1.2% (n = 410,000); AID 588855; note: % is set by controls: 0 for no effect and ±100 for the full control effect; nearly all actives have a fitted effect of over 65% in size
#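 HEPG2 CAGA-GFP, 1000 cells/well; 2 h settle, 37 C; cpd via pin tool; TGF-b 500 pg/mL final; 18 h, 37 C; GFP imaging ex488/em500-530; %Activity normalised to -TGF-b and +DMSO controls; CRC fit, curve class.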
# VP16 counter: Gal4-VP16 reporter inhibition counter-screen; Drosophila S2 Gal4-VP16 UAS-luciferase, luminescence, 20 h; Potency, µM (top dose mostly 53.6 µM), for the others: at the highest dose activity, negative = inhibition, usual class: inhibitors; actives 3.5% (n = 310,000);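 note: Gal4-VP16 expression switched on by copper sulfate through the metallothionein promoter; % is set by controls: 0 for no effect and ±100 for the full control effect; nearly all actives have a fitted effect of over 50% in size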
# S2 tox: cell viability loss in ATXN counter-screen; S2 cells (HEK-293 line with an ATXN2-luciferase reporter) viability, CellTiter-Fluor protease fluorescence, 24 h; Potency, µM (top dose mostly 56.7 µM), usual class: cytotoxic; actives 0.49% (n = 400,000); AID 651635; note: nearly all actives have a fitted effect of over 40% in size
# ATXN2 expr inh: inhibitors of ATXN2 expression | HEK-293 ATXN2-luciferase reporter, luminescence, 24 h | Potency, µM (highest dose often 57 µM), for the others: top-dose activity change, negative = inhibition, hits mostly inhibitors | actives 0.72% (n = 360,000); note: % is set by controls: 0 for no effect and ±100 for the full control effect; nearly all actives have a fitted effect of over 55% in size
#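 qHTS (up to 57 uM final) was run with 24 h compound exposure of reporter cells at 37 °C. Each well was multiplexed: SteadyGlo luminescence measured ATXN2-luciferase expression after a fluorogenic Gly-Phe-AFC viability readout (25 uM final).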
# An asterisk follows results filed as active; i = inactive; ? = inconclusive; nt = no result given; ! = a repeat was not active; [ ] = dose if it differs, or a comment. Calls come from the whole dose curve; as a rule, active = well fitted curve in the direction sought with a large enough effect; inconclusive = small, poorly fitted or top-dose-only effect, or another doubt; inactive = no such curve, though single readings can be large; an effect the other way counts as inactive or inconclusive. Potency is the fitted concentration of half-maximal effect.
SMILES,HepG2 viability,RORgamma inh,TGFb SMAD3 inh,VP16 counter,S2 tox,ATXN2 expr inh
BrC(=C\c1ccccc1)/C=N/n1cnnc1,2%,7.1µM*,26%,?,?,nt
CC1=C(c2ccc(C(C)C)cc2)S(=O)(=O)NC1=NCc1ccc(OC(C)C)cc1,-21%,nt,2%,nt,nt,nt
Cc1ccc(CN2CC(C(=O)Nc3ncc(C)s3)CC2=O)cc1 (stereo not given),-32%,nt,?,nt,i,16µM*
Cc1ccc(C2=NNC(C(O)C(O)C(O)C(O)CO)S2)cc1 (stereo not given),-17%,?,-8%,-17%,i,34%
COc1ccccc1CNc1ccnc(-c2ccc(N(C)C)cc2)n1,nt,?,nt,14µM*,nt,nt
N=C1S/C(=C\c2ccco2)C(=O)N1c1nccs1,-13%,0.018µM*,?,0.22µM*,?,nt
O=C(Nc1ccc(Oc2c(F)c(F)c(F)c(F)c2F)cc1)OC1CCN2Cc3ccccc3N=C12 (stereo not given),10µM*,0.71µM*,10µM*,?,?,?
COC(=O)C1=C(C)N(CC2CC2)C(=NCc2cccc(C(F)(F)F)c2)N[C@H]1c1ccccc1,-51%,4%,-13%,0%,?,?
CCN1CCCC1CNC(=O)c1cnn(-c2nccc(-c3ccc(C)o3)n2)c1C1CC1 (stereo not given),nt,nt,nt,nt,i,nt
CC1CCN(C(=O)C(C)OC(=O)c2ccc(S(C)(=O)=O)c([N+](=O)[O-])c2)CC1 (stereo not given),-77%,nt,10µM*,nt,nt,nt
c1cc(SC2CCCCC2)cc(-c2nc3cnccn3c2NC2CCCCC2)c1,16µM*,nt,-17%,nt,nt,?
O=c1c(-c2ccccc2)c1-c1ccccc1,nt,?,nt,0.79µM*,8.9µM*,8.9µM*
c1ccc(N/N=C(\Cc2nc3ccccc3[nH]2)c2ccccc2)cc1,-8%,-16%[10 µM],-46%,?,i,47%
Cc1ccc2nc(/C(C#N)=C/c3ccc(-c4cccc(Cl)c4)o3)[nH]c2c1,8.9µM*,nt,-1%,nt,i,?
O=[N+]([O-])c1ccc(O)c(C=Nc2cccc3ccccc23)c1,5%,-25%,-1%,-12%,i,-1%
COc1cc2[nH]c(=S)nc(NCCC(C)C)c2cc1OC,-8%,4.5µM*,-3%,8.9µM*,i,-3%
O=C(O)/C=C/c1ccc([N+](=O)[O-])o1,15%,11µM*,7%,-5%,i,3%
NS(=O)(=O)c1cccc(NS(=O)(=O)c2ccc(/C=C/C(=O)O)cc2)c1,13µM*,27%,-1%,-14%,i,2%
CN1c2ccccc2N(C)C1c1ccc2c(c1)OCO2,-1%,3%,-19%,-11%,i,-6%
COc1ccccc1C(=O)Nc1nc(-c2ccc(S(=O)(=O)N3CCOCC3)cc2)cs1,-23%,-22%,-7%,3.2µM*,?,14µM*
CSc1nc(-c2ccccc2)nc(SC)c1C(C)=O,-3%,9%,1%,-1%,i,0%
CCc1ccc(O)c(CNCCNCc2cc(CC)ccc2O)c1,16µM*,nt,?,nt,?,?
Cn1ncc2c(NNC(=O)Cc3ccccc3)ncnc21,-2%,16%,-12%,-7%,i,6%
CCc1ccc(NC(=O)C2CCC(CNS(=O)(=O)c3cccs3)CC2)cc1 (stereo not given),-6%,nt,8%,nt,i,5%
COc1ccc(-c2oc(NC(=O)CCl)c(C#N)c2-c2ccc(OC)cc2)cc1,13µM*,?,-18%,?,nt,18µM*
SMILES,HepG2 viability,RORgamma inh,TGFb SMAD3 inh,VP16 counter,S2 tox,ATXN2 expr inh
O=C(Cc1ccc(OCc2ccccc2)cc1)NO,-7%,nt,9%,nt,nt,nt
CCSc1nnc(NC(=O)c2cccc(S(=O)(=O)N(C)c3ccc(C)cc3)c2)s1,-28%,16µM*,-11%,?,i,-2%
COc1cccc(CN2CCC3(CCC(CNC(=O)c4cc(C)nn4C)O3)CC2)c1OC (stereo not given),nt,nt,nt,nt,i,nt
O=C(N/N=C/c1ccco1)C1(O)c2ccccc2-c2ccccc21,-14%,?,1%,1%,i,-21%
Cc1ccccc1Cn1c(SCc2ccc(C(=O)N3CCCCC3)cc2)nc2ccncc21,-30%,nt,13µM*,nt,i,-13%
COc1ccc(CCNC(=S)NC(=O)c2cc(OC)c(OC)c(OC)c2)cc1OC,3%,-40%,2%,-3%,nt,-21%
CC(=O)c1cn(CC(=O)Nc2cccc(C)c2C)c2ccccc12,-19%,?,-15%,13µM*,i,-6%
CCOCCCN1C(=O)CN(C2CCCCCC2)C(=O)C1c1ccc(OCC)c(OC)c1 (stereo not given),1%,nt,-15%,nt,nt,nt
CN1C(=O)/C(=C2/C=Cc3ccccc3N2CCCS(=O)(=O)O)SC1=S,0%,-5%,2%,-13%,16µM*,13%
Brc1ccc(-c2csc3[n+]2CCCCC3)cc1,0%,-7%,8%,0%,i,-14%
CCOC(=O)c1nc(Nc2ccc(C(=O)OCC(C)C)cc2)c2ccccc2n1,-11%,nt,-26%,nt,i,-11%
Cc1ccc(NC(=S)NCCc2ccc(S(N)(=O)=O)cc2)cc1C,0%,?,?,0%,i,2%
COc1ccc(CN2CCN(C(c3ccc(F)cc3)c3ccc(F)cc3)CC2)c(OC)c1OC,-28%,8%[10 µM],?,-13%,?,40µM*!
COc1c(-c2ccc(O)c(O)c2)oc2cc(O)cc(O)c2c1=O,-28%,?,1%,11µM*!,i,-21%
O=C(Nc1ccc(-c2nc3ccccc3s2)cc1)C1=COCCO1,-21%,2µM*,-5%,4.5µM*,i,?
CC(C)(C)C(=O)NC1CC2CCCC(C1)N2C(=O)Nc1ccccc1Cl (stereo not given),1%,10%,2%,-14%,i,8%
CSc1nnc(-c2cc3c(s2)-c2ccccc2CC3)o1,-33%,1.3µM*,?,-30%,i,53%
CC1(C)Cc2nc3[nH]c(=S)n(-c4ccccc4)c(=O)c3cc2CO1,-4%,nt,9%,nt,i,6%
COc1ccc(NC(=O)c2cc(S(=O)(=O)Nc3ccc(OC)cc3)cs2)cc1,-16%,1%,?,11µM*,i,nt
CCCCC12CN3CC(C)(CN(C1)C3c1c[nH]c3ccccc13)C2=O (stereo not given),4%,nt,-26%,nt,i,9%
CC(C)c1nnc(NC(=O)c2sc3ccccc3c2Cl)s1,-8%,8.9µM*,?,?,?,35%
COc1cccc([C@H]2Nc3ccc(S(=O)(=O)Nc4cc(C)ccc4C)cc3[C@H]3C=CC[C@H]32)c1,-27%,nt,?,nt,i,-15%
